Measurements taken from PubChem BioAssay (Tox21).
Several values for one entry are separate records, joined by “and”; a condition that tells them apart may be missing. Equal entries are not always repeated. Results filed as inconclusive are left out. Entries that show only a call come without a potency. A structure can be active in one record and inactive in another. Activity calls are given as the source filed them. The call rests on the fitted dose curve; in most records, active means well fitted curve in the direction sought with a large enough effect in the repeat runs; inconclusive means weak or mixed curves; inactive means no such curve, though single readings can be large; an effect the other way counts as inactive or inconclusive.

Columns and labels:
[1] = A CellTox Green Cytotoxicity Assay to monitor cytotoxicity in HEK293 cells - 40 hour (AID 1224871); further: nearly all actives have a fitted effect of over 45% in size; further: potency means the concentration at half of the fitted maximal effect
Procedure, shortened: (§1)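 Cells (HEK293, 600/well) and dye reagent are dispensed together. After 5 h at 37 C, 23 nL compound is pinned in. Plates stay at 37 C for 40 h with fluorescence read at 0h, 8h, 16h, 24h, 32h and 40h.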

[2] = qHTS RealTime-Glo MT Cell Viability Assay in HEK293 cells - 16 hour (AID 1224872); further: nearly all actives have a fitted effect of over 50% in size; further: potency means the concentration at half of the fitted maximal effect; on activity change, negative = cytotoxicity: top concentration of the series differs between compounds
Procedure, shortened: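 Nonlytic real-time viability readout: viable cells convert prosubstrate to NanoLuc substrate, giving luminescence proportional to live cell number. HEK293, 600 cells/well, compound added after 5 h, continuous culture at 37 C.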

[3] = qHTS RealTime-Glo MT Cell Viability Assay in HepG2 cells - 8 hour (AID 1224873); further: nearly all actives have a fitted effect of over 55% in size; further: potency means the concentration at half of the fitted maximal effect
Procedure, shortened: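 HepG2 cells (600/well) mixed with RealTime-Glo MT reagent, settled 5 h at 37 C/5% CO2 before compound addition. Nonlytic NanoLuc luminescence from viable-cell prosubstrate reduction read repeatedly during 40 h treatment at 37 C.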

[4] = qHTS RealTime-Glo MT Cell Viability Assay in HEK293 cells - 40 hour (AID 1224874); details: RealTime-Glo luminescence; max response: stronger effect = lower value; further: nearly all actives have a fitted effect of over 50% in size; further: potency means the concentration at half of the fitted maximal effect
Procedure, shortened: (§2)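 Real-time viability in HEK293: signal arises when living cells convert a prosubstrate for NanoLuc in the medium, so luminescence tracks viable cell number. Compound (23 nL, DMSO) added 5 h post-seeding; kinetic reads at 0–40 h, 37 C.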

[5] = A CellTox Green Cytotoxicity Assay to monitor cytotoxicity in HEK293 cells - 24 hour (AID 1224875); further: nearly all actives have a fitted effect of over 45% in size; further: potency means the concentration at half of the fitted maximal effect; on activity change: series mostly up to about 77 µM
Procedure, shortened: as §1

[6] = A CellTox Green Cytotoxicity Assay to monitor cytotoxicity in HepG2 cells - 16 hour (AID 1224876); further: nearly all actives have a fitted effect of over 45% in size; further: potency means the concentration at half of the fitted maximal effect
Procedure, shortened: (§3)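 Cells and non-lytic dye reagent are dispensed together (600 HepG2 cells/well) and incubated 5 h before DMSO compound transfer. Kinetic fluorescence is then recorded in the same wells during 40 h at 37 C.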

[7] = qHTS RealTime-Glo MT Cell Viability Assay in HepG2 cells - 32 hour (AID 1224877); further: nearly all actives have a fitted effect of over 55% in size; further: potency means the concentration at half of the fitted maximal effect
Procedure, shortened: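 Luminescence read-out: viable HepG2 cells reduce a prosubstrate to a NanoLuc substrate, giving a signal proportional to live cell number. Reads taken at 0, 8, 16, 24, 32 and 40 h of compound exposure at 37 C.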

[8] = A CellTox Green Cytotoxicity Assay to monitor cytotoxicity in HepG2 cells - 24 hour (AID 1224878); further: nearly all actives have a fitted effect of over 45% in size; further: potency means the concentration at half of the fitted maximal effect
Procedure, shortened: as §3

[9] = A CellTox Green Cytotoxicity Assay to monitor cytotoxicity in HepG2 cells - 40 hour (AID 1224879); further: nearly all actives have a fitted effect of over 40% in size; further: potency means the concentration at half of the fitted maximal effect
Procedure, shortened: as §3

[10] = qHTS RealTime-Glo MT Cell Viability Assay in HEK293 cells - 0 hour (AID 1224880)
Procedure, shortened: as §2

CC(C)C1CCC(Cc2ccc(Cl)cc2)C1(O)Cn1cncn1 (stereo not drawn)
Potency [1]: 24.3 µM (active) | Potency [2]: 12.2 µM (active) | Potency [3]: 24.3 µM (active) | Potency [4]: 10.9 µM (active) | Potency [5]: 24.3 µM (active) | Potency [6]: 48.5 µM (active) | Potency [7]: 48.5 µM (active) | Potency [8]: 43.2 µM (active) | Potency [9]: 43.2 µM (active) | Potency [10]: inactive

O=C(CCCN1CCC2(CC1)C(=O)NCN2c1ccccc1)c1ccc(F)cc1
Potency [1]: 19 µM (active) | Potency [2]: 6.74 µM (active) | Potency [3]: inactive | Potency [4]: 13.4 µM (active) | Potency [5]: inactive | Potency [6]: inactive | Potency [7]: inactive | Potency [8]: inactive | Potency [9]: inactive | Potency [10]: inactive

COc1ccc(OC)c(CC(C)N)c1 (stereo not drawn)
Potency [1]: inactive | Potency [2]: inactive | Potency [3]: inactive | max response [4]: -2.46% (inactive) | Potency [5]: inactive | Potency [6]: inactive | Potency [7]: inactive | Potency [8]: inactive | Potency [9]: inactive

c1ccc(OCC2CO2)cc1 (stereo not drawn)
Potency [1]: inactive | Potency [2]: inactive | Potency [3]: inactive | max response [4]: 7.88% (inactive) | Potency [5]: inactive | Potency [6]: inactive | Potency [7]: inactive | Potency [8]: inactive | Potency [9]: inactive | Potency [10]: inactive

N#Cc1ccccc1N
Potency [1]: inactive | Potency [2]: inactive | Potency [3]: inactive | max response [4]: 0.901% (inactive) | Potency [5]: inactive | Potency [6]: inactive | Potency [7]: inactive | Potency [8]: inactive | Potency [9]: inactive | Potency [10]: inactive

N#Cc1ccccc1Cl
Potency [1]: inactive | Potency [2]: inactive | Potency [3]: inactive | max response [4]: -1.15% (inactive) | Potency [5]: inactive | Potency [6]: inactive | Potency [7]: inactive | Potency [8]: inactive | Potency [9]: inactive | Potency [10]: inactive

Cc1ccc(OP(=O)(Oc2ccccc2)Oc2ccccc2)cc1
Potency [1]: inactive | Potency [2]: inactive | Potency [3]: inactive | max response [4]: -19.8% (inactive) | Potency [5]: inactive | Potency [6]: inactive | Potency [7]: inactive | Potency [8]: inactive | Potency [9]: inactive

BrCBr
Potency [1]: inactive | Potency [2]: inactive | Potency [3]: inactive | max response [4]: 10.5% (inactive) | Potency [5]: inactive | Potency [6]: inactive | Potency [7]: inactive | Potency [8]: inactive | Potency [9]: inactive | Potency [10]: inactive

Cc1cc(C)cc(OP(=O)(Oc2cc(C)cc(C)c2)Oc2cc(C)cc(C)c2)c1
Potency [1]: inactive | Potency [2]: inactive | Potency [3]: inactive | max response [4]: -16.9% (inactive) | Potency [5]: inactive | Potency [6]: inactive | Potency [7]: inactive | Potency [8]: inactive | Potency [9]: inactive | Potency [10]: inactive

C[C@@H]1CC[C@@]2(OC1)O[C@H]1[C@@H](O)[C@H]3[C@@H]4CC[C@H]5C[C@@H](O[C@@H]6O[C@H](CO)[C@H](O[C@@H]7O[C@H](CO)[C@@H](O)[C@H](O[C@@H]8OC[C@@H](O)[C@H](O)[C@H]8O)[C@H]7O[C@@H]7O[C@H](CO)[C@@H](O)[C@H](O[C@@H]8O[C@H](CO)[C@@H](O)[C@H](O)[C@H]8O)[C@H]7O)[C@H](O)[C@H]6O)[C@H](O)C[C@]5(C)[C@H]4CC[C@]3(C)[C@H]1[C@@H]2C
Potency [1]: 3.68 µM (active) | Potency [2]: 9.25 µM (active) | Potency [3]: 16.4 µM (active) | Potency [4]: 11.6 µM (active) | Potency [5]: 1.31 µM (active) | Potency [6]: 13.1 µM (active) | Potency [7]: 23.2 µM (active) | Potency [8]: 11.6 µM (active) | Potency [9]: 11.6 µM (active)

BrCC(Br)c1ccccc1 (stereo not drawn)
Potency [1]: inactive | Potency [2]: inactive | Potency [3]: inactive | max response [4]: 1.25% (inactive) | Potency [5]: inactive | Potency [6]: inactive | Potency [7]: inactive | Potency [8]: inactive | Potency [9]: inactive | Potency [10]: inactive

Brc1c(Br)c(Br)c(Oc2c(Br)c(Br)c(Br)c(Br)c2Br)c(Br)c1Br
cytotoxicity increase [1]: 1.02% [at 15.8 µM] (inactive) | activity change, negative = cytotoxicity [2]: 3.04% [at 15.8 µM] (inactive) | viability change, negative = cytotoxic [3]: 5% [at 15.8 µM] (inactive) | max response [4]: 1.84% (inactive) | activity change [5]: -3.29% [at 15.8 µM, stronger effect = higher value] (inactive) | cytotoxicity increase [6]: -3.41% [at 15.8 µM] (inactive) | activity change, negative = cytotoxic [7]: -3.04% [at 15.8 µM] (inactive) | cytotoxicity [8]: -2.63% [at 15.8 µM] (inactive)

O=c1[nH]c2ccccc2n1C1CCN(CCCC(c2ccc(F)cc2)c2ccc(F)cc2)CC1
Potency [1]: 49 µM (active) and inactive | Potency [2]: 13.8 µM (active) and 19 µM (active) | Potency [3]: 43.6 µM (active) and inactive | Potency [4]: 17.4 µM (active) and 16.9 µM (active) | Potency [5]: inactive | Potency [6]: 49 µM (active) and inactive | Potency [7]: 34.7 µM (active) and inactive | Potency [8]: 43.6 µM (active) and inactive | Potency [9]: 19.5 µM (active) and 21.3 µM (active) | Potency [10]: inactive

CCC(C)(C)C(=O)OC1=C(c2ccc(Cl)cc2Cl)C(=O)OC12CCCCC2
Potency [1]: inactive | Potency [2]: inactive | Potency [3]: inactive | max response [4]: -14% (inactive) | Potency [5]: inactive | Potency [6]: inactive | Potency [7]: inactive | Potency [8]: inactive | Potency [9]: inactive

Fc1cccc(Cl)c1CCl
Potency [1]: inactive | Potency [2]: inactive | Potency [3]: inactive | max response [4]: -1.59% (inactive) | Potency [5]: inactive | Potency [6]: inactive | Potency [7]: inactive | Potency [8]: inactive | Potency [9]: inactive | Potency [10]: inactive

COCC(=O)N(c1c(C)cccc1C)[C@H](C)C(=O)OC
Potency [1]: inactive | Potency [2]: inactive | Potency [3]: inactive | max response [4]: -0.139% (inactive) | Potency [5]: inactive | Potency [6]: inactive | Potency [7]: inactive | Potency [8]: inactive | Potency [9]: inactive

ClC1=C(Cl)[C@]2(Cl)[C@@H]3[C@@H]4C[C@@H]([C@H]5O[C@@H]45)[C@@H]3[C@@]1(Cl)C2(Cl)Cl
Potency [1]: 51.9 µM (active) | Potency [2]: 21.9 µM (active) | Potency [3]: 43.6 µM (active) | Potency [4]: 44.9 µM (active) | Potency [5]: 49 µM (active) | Potency [6]: 54.9 µM (active) | Potency [7]: 49 µM (active) | Potency [8]: 49 µM (active) | Potency [9]: 49 µM (active) | Potency [10]: inactive

S=C=Nc1cccc2ccccc12
Potency [1]: inactive | Potency [2]: inactive | Potency [3]: inactive | max response [4]: 2.28% (inactive) | Potency [5]: inactive | Potency [6]: inactive | Potency [7]: inactive | Potency [8]: inactive | Potency [9]: inactive | Potency [10]: inactive
